Laboratory results as given in PubChem BioAssay.
Active and inactive are the calls of the source. Unless noted, no rule for the calls is given here.

How the values were obtained:
[1] = tested on: Wnt5a (protein binding on small-molecule microarray); test: Wnt5a binders on small-molecule microarray, primary screen, biophysical, 635/667 nm fluorescence (AID 1142); conditions: 635 nm fluorescence, higher = more signal;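 also: fluorescence read at 667 nm with signal to noise per printed feature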
[2] = cell viability in Huh7 cells, primary screen, cytotoxicity control for HCV replication inhibitor project, CellTiter-Glo luminescence, basal, 48 h (AID 1143); conditions: Huh7 HCV replicon, higher = more signal, called active from +8 up or from −8 down;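 also: Huh7 hepatoma cells carrying a hepatitis C replication reporter with no stimulus; test concentration not given here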
[3] = P. aeruginosa biofilm formation inhibitors, primary screen, PAO1 strain, BacTiter-Glo luminescence, LB-PBS (AID 1144); conditions: 12 h, higher = more signal
[4] = CREB reporter modulators without forskolin, primary screen, cell-based, PC12, CRE-LacZ reporter, unstimulated (AID 1145); conditions: no forskolin, luminescence, 4.5 h, higher = more signal, called active from +8 up or from −8 down
[5] = CREB reporter modulators under forskolin, primary screen, cell-based, PC12, CRE-LacZ reporter, forskolin-stimulated (AID 1146); conditions: luminescence, 4.5 h, higher = more signal, called active from +8 up or from −8 down;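 also: PC12 cells with 6xCRE LacZ reporter stimulated by forskolin 10 µM; beta-galactosidase reporter signal reflecting CREB driven transcription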
[6] = target: Streptavidin (Streptomyces avidinii) (UniProt P22629); test: streptavidin binders on small-molecule microarray, primary screen, artefact control for SMM compound annotation, biophysical, 635/667 nm fluorescence (AID 1147); conditions: streptavidin binding, higher = more signal;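 also: signal reflects streptavidin binding to arrayed compounds as a control protein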
Streptavidin (Streptomyces avidinii), sequence (P22629 whole entry, looked up): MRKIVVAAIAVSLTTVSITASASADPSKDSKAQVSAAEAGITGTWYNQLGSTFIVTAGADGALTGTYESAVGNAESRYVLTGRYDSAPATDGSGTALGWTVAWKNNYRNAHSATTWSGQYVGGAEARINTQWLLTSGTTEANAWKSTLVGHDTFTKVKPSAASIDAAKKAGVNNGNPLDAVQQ

[7] = small-molecule binders of probe aInhba, primary screen, biochemical, small-molecule microarray, 635/667 nm fluorescence (AID 1148); conditions: higher = more signal;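 also: score merges 667nm spot fluorescence with signal-to-noise for antibody binding to printed compounds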
[8] = target: Torsin-1A (Homo sapiens) (UniProt O14656); test: torsin A binders from cell lysate, primary screen, small-molecule microarray, wild-type, 635/667 nm (AID 1149); conditions: COS7 hTOR1A-WT lysate, 635 nm fluorescence, higher = more signal
Torsin-1A (Homo sapiens), sequence (O14656 whole entry, looked up): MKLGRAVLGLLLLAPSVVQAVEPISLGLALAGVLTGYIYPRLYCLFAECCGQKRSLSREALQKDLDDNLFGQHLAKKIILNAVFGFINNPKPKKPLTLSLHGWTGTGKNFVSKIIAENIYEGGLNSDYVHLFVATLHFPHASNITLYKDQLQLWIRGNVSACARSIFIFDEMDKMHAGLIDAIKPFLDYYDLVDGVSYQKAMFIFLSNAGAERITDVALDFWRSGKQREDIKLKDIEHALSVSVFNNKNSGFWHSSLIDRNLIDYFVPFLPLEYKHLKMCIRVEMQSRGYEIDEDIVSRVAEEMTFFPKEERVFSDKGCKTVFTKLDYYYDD

[9] = target: Torsin-1A (Homo sapiens) (UniProt O14656); test: small-molecule binders of mutant TOR1A in lysate, primary screen, cell lysate, small-molecule microarray, COS7 lysate, 635/667 nm fluorescence (AID 1150); conditions: COS7 hTOR1A mutant lysate, 635 nm fluorescence, higher = more signal;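 also: score pools 667 nm emission and signal to noise measuring lysate protein binding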
[10] = tested on: Sonic hedgehog protein (Shh); test: small-molecule binders of Shh protein, primary screen, biochemical, small-molecule microarray, 635/667 nm fluorescence (AID 1151); conditions: small-molecule microarray binding, 635 nm fluorescence; higher = more signal;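 also: Shh protein binding to compounds spotted on small-molecule microarray slides; score combines spot fluorescence intensity with signal-to-noise across triplicate slides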
[11] = E. coli DRC41 culture turbidity changes, primary screen, E. coli filamentation inducer project, strain DRC41, OD650, 48 h (AID 1152);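 also: E. coli MC1000 strain DRC41 lacking acrAB efflux pump and sulA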; conditions: E. coli DRC41 (acrAB sulA), higher = more signal, called active from +8 up or from −8 down
[12] = small-molecule binders of probe aLefty1, primary screen, biochemical, small-molecule microarray, 635/667 nm fluorescence (AID 1153); conditions: higher = more signal;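 also: score merges spot fluorescence with signal-to-noise ratio from the scanned slide images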
[13] = PSAC antagonists in infected red cells, primary screen, cell-based, P. falciparum Indochina, OD700, 1 h (AID 1154); conditions: P. falciparum Indochina infected RBC osmotic lysis, higher = more signal, called active from +8 up or from −8 down
[14] = PSAC antagonists in infected red cells, primary screen, cell-based, P. falciparum Indochina, OD700, 2 h (AID 1155);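 also: lysis reports solute entry through the parasite surface anion channel PSAC; channel blockers reduce lysis of infected cells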; conditions: P. falciparum Indochina infected erythrocytes, osmotic lysis OD700; higher = more signal, called active from +8 up or from −8 down
[15] = osmotic lysis modulators in infected erythrocytes, primary screen, PSAC antagonist project, cell-based, P. falciparum Indochina, OD700, 3 h (AID 1156); conditions: higher = more signal, called active from +8 up or from −8 down
[16] = PSAC antagonists in infected red cells, primary screen, cell-based, P. falciparum Indochina, OD700, 18 h (AID 1157); conditions: P. falciparum Indochina infected erythrocytes, osmotic lysis OD700, 18 h; higher = more signal, called active from +8 up or from −8 down
[17] = modulators of S6 phosphorylation in cells, primary screen, cell-based, A549, cytoblot, luminescence, serum-stimulated (AID 1158); conditions: A549 phospho-S6 cytoblot, 5 h, higher = more signal;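 also: serum-stimulated A549 lung adenocarcinoma cells; signal is phosphorylated S6 detected by cytoblot immunostaining with HRP secondary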
[18] = target: NADPH oxidase 2 (Homo sapiens) (UniProt P04839); test: NOX2-dependent H2O2 signal modulators, primary screen, NOX inhibitor project, cell-based, HEK293-NOX2, PMA-stimulated, Amplex Red fluorescence (AID 1159); conditions: 45 min, higher = more signal, called active from +8 up or from −8 down; also: test concentration not given here
NADPH oxidase 2 (Homo sapiens), sequence (P04839 whole entry, looked up): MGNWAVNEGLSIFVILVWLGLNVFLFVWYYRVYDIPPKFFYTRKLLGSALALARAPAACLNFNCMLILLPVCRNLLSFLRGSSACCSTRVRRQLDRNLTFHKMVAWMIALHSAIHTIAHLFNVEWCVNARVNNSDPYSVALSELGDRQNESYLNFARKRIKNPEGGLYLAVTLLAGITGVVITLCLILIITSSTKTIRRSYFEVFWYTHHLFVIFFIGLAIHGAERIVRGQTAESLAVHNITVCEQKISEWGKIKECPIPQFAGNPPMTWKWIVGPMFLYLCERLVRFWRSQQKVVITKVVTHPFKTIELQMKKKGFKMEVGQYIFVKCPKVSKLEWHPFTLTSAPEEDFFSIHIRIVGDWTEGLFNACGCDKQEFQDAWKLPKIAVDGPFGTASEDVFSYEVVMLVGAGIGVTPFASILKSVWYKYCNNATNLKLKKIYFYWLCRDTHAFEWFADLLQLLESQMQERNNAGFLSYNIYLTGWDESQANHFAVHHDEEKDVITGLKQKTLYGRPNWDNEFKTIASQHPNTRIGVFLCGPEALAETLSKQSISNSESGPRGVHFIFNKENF

[19] = target: NADPH oxidase 4 (Homo sapiens) (UniProt Q9NPH5); test: NOX4-dependent H2O2 signal modulators, primary screen, NOX inhibitor project, cell-based, HEK293-NOX4, tetracycline-induced, Amplex Red fluorescence (AID 1160); conditions: 45 min, higher = more signal, called active from +8 up or from −8 down
NADPH oxidase 4 (Homo sapiens), sequence (Q9NPH5 whole entry, looked up): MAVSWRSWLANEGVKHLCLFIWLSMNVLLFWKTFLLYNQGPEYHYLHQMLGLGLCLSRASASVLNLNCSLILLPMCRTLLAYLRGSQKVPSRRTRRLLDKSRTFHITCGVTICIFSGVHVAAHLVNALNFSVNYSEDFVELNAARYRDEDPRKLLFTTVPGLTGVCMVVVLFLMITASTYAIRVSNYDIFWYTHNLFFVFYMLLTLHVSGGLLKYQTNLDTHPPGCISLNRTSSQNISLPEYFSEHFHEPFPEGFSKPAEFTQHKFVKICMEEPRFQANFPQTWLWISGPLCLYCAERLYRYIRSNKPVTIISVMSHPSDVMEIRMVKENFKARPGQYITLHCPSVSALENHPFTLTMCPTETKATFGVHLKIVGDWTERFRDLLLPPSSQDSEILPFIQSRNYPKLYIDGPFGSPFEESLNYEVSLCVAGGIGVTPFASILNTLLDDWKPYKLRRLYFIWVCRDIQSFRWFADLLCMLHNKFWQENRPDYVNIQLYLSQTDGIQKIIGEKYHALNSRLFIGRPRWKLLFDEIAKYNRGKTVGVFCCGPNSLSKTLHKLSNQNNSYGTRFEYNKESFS

[20] = target: NADPH oxidase 5 (Homo sapiens) (UniProt Q96PH1); test: NOX5-dependent H2O2 signal modulators, primary screen, NOX inhibitor project, cell-based, HEK293-NOX5, Amplex Red fluorescence (AID 1161); conditions: HEK293-NOX5, ionomycin, 45 min, higher = more signal
NADPH oxidase 5 (Homo sapiens), sequence (Q96PH1 whole entry, looked up): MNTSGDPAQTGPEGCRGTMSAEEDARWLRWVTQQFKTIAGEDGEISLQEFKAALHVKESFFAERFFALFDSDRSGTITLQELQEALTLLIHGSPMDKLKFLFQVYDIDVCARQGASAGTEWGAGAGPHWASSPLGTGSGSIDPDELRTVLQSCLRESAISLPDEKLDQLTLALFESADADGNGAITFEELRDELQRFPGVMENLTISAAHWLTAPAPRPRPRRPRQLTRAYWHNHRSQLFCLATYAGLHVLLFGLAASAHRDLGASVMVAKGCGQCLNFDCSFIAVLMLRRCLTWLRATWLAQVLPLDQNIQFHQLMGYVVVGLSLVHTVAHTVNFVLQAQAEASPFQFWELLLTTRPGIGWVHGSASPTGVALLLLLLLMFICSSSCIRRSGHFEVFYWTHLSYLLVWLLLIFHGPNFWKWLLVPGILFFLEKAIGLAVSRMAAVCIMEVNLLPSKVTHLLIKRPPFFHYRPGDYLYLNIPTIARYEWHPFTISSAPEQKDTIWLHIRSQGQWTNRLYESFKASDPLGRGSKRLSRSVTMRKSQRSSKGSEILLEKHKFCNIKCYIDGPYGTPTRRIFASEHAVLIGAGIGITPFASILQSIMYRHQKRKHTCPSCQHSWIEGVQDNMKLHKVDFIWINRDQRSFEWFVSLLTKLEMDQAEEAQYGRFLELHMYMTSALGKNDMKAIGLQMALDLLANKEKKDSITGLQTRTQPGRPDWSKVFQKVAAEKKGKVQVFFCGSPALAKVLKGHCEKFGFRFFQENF

With C=CCNC(=O)[C@H]1[C@@H]2C(=O)O[C@@H](c3ccccc3)[C@@H](c3ccccc3)N2[C@@H](c2ccc(O)cc2)[C@]12C(=O)N(C(=O)OCCOC)c1ccc(C#CCC(C(=O)OC)C(=O)OC)cc12 the composite z-score [1] was 0.027, the z-score [2] was -2.96 (inactive) and the z-score [3] was 0.102 (inactive). The z-score [4] was 0.0653 (inactive), the z-score [5] was 0.141 (inactive) and the composite z-score [6] was 0.663. For the same molecule, the composite z-score [7] was -0.0221, the composite z-score [8] was 0.757 and the composite z-score [9] was 0.283. The composite z-score [10] was 1.75, the z-score [11] was -0.275 (inactive) and the composite z-score [12] was 0.139. The z-score [13] was 5.56 (inactive), the z-score [14] was 1.27 (inactive) and the z-score [15] was -4.17 (inactive). The z-score [16] was 0.516 (inactive), the z-score [17] was -0.016 and the z-score [18] was 1.95 (inactive). For the same molecule, the z-score [19] was 1.14 (inactive) and the z-score [20] was 1.52.

In the case of CC(C)C(=C=CC[C@@H](O)c1cccc(OCCO)c1)C[C@@H](O)COCc1ccccc1, the composite z-score [1] is reported as 0.139, the z-score [2] is reported as -2.36 (inactive) and the z-score [3] is reported as 0.232 (inactive). For the same molecule, the z-score [4] was 7.66 (inactive), the z-score [5] was -1 (inactive) and the composite z-score [6] was -0.506. It also gave a composite z-score [7] of -0.165, a composite z-score [8] of -0.134 and a composite z-score [9] of -0.377. For the same molecule, the composite z-score [10] was 1.06, the z-score [11] was 1.74 (inactive) and the composite z-score [12] was -0.504. The z-score [13] was 12.8 (active), the z-score [14] was -0.6 (inactive) and the z-score [15] was 1.76 (inactive). The z-score [16] was -2.05 (inactive), the z-score [17] was 3.5 and the z-score [18] was -1.19 (inactive). For the same molecule, the z-score [19] was -1.2 (inactive) and the z-score [20] was -2.4.

For O=C1C[C@@](C(=O)NCc2ccccc2)(c2ccc([N+](=O)[O-])cc2)[C@@H](c2ccc(CO)cc2I)N1CC12CC3CC(CC(C3)C1)C2, the composite z-score [1] was 0.77, the z-score [2] was -5.74 (inactive) and the z-score [3] was -1.67 (inactive). The z-score [4] was -0.709 (inactive), the z-score [5] was -0.038 (inactive) and the composite z-score [6] was 0.0117. It also gave a composite z-score [7] of -0.246, a composite z-score [8] of 0.585 and a composite z-score [9] of 0.825. For the same molecule, the composite z-score [10] was 2.06, the z-score [11] was 0.832 (inactive) and the composite z-score [12] was -0.641. For the same molecule, the z-score [13] was 8.97 (active), the z-score [14] was 1.41 (inactive) and the z-score [15] was 2.53 (inactive). For the same molecule, the z-score [16] was 0.301 (inactive), the z-score [17] was 2.5 and the z-score [18] was -1.38 (inactive). The z-score [19] was -4.29 (inactive) and the z-score [20] was -3.82.

With COc1ccc([Si](C)(C)[C@H]2[C@H](CCO)O[C@@]3(C(=O)N(Cc4ccccc4)c4ccc(N5C(=O)c6ccccc6Oc6ccccc65)cc43)[C@@H]2C)cc1 the composite z-score [1] was 0.147, the z-score [2] was -6.59 (inactive) and the z-score [3] was -0.0823 (inactive). For the same molecule, the z-score [4] was 0.324 (inactive), the z-score [5] was -0.328 (inactive) and the composite z-score [6] was -0.069. The composite z-score [7] was -0.128, the composite z-score [8] was -0.218 and the composite z-score [9] was 0.102. The composite z-score [10] was 0.534, the z-score [11] was 0.503 (inactive) and the composite z-score [12] was 0.121. For the same molecule, the z-score [13] was 3.46 (inactive), the z-score [14] was 1.45 (inactive) and the z-score [15] was 0.354 (inactive). For the same molecule, the z-score [16] was 1.19 (inactive), the z-score [17] was 0.314 and the z-score [18] was -1.35 (inactive). The z-score [19] was 1.42 (inactive) and the z-score [20] was 0.269.

With COC(=O)[C@@]1(Cc2ccccc2)[C@H]2c3cc(C(=O)N4CCCC4)n(CCSCCO)c3C[C@H]2CN1C(=O)c1ccccc1 the composite z-score [1] was 0.554, the z-score [2] was -1.17 (inactive) and the z-score [3] was 0.019 (inactive). For the same molecule, the z-score [4] was 0.387 (inactive), the z-score [5] was 2.14 (inactive) and the composite z-score [6] was 1.15. The composite z-score [7] was 0.545, the composite z-score [8] was 0.424 and the composite z-score [9] was 0.989. The composite z-score [10] was 0.0779, the z-score [11] was -1.88 (inactive) and the composite z-score [12] was 0.597. The z-score [13] was 1.5 (inactive), the z-score [14] was 0.636 (inactive) and the z-score [15] was 0.57 (inactive). The z-score [16] was 0.691 (inactive), the z-score [17] was -0.653 and the z-score [18] was 0.957 (inactive). For the same molecule, the z-score [19] was -0.446 (inactive) and the z-score [20] was -0.987.

With CC(C)(C)OC(=O)CC[C@]1(C(=O)N2CCCCC2)COC(c2ccc(OCCCO)cc2)=N1 the composite z-score [1] was 0.784, the z-score [2] was -2.07 (inactive) and the z-score [3] was -0.984 (inactive). For the same molecule, the z-score [4] was -0.837 (inactive), the z-score [5] was 0.238 (inactive) and the composite z-score [6] was 1.36. The composite z-score [7] was 0.127, the composite z-score [8] was 0.655 and the composite z-score [9] was 0.967. The composite z-score [10] was -0.65, the z-score [11] was 1.12 (inactive) and the composite z-score [12] was -0.403. The z-score [13] was 22.2 (active), the z-score [14] was 5.22 (inactive) and the z-score [15] was 1.11 (inactive). The z-score [16] was 0.663 (inactive), the z-score [17] was -0.515 and the z-score [18] was -2.59 (inactive). For the same molecule, the z-score [19] was 0.0723 (inactive) and the z-score [20] was -2.08.

In the case of Cc1nc2cc(Br)ccc2c(=O)n1Cc1cccc(O)c1, the composite z-score [1] is reported as 0.59, the z-score [2] is reported as 0.267 (inactive) and the z-score [3] is reported as -0.0703 (inactive). The z-score [4] was -1.11 (inactive), the z-score [5] was -0.978 (inactive) and the composite z-score [6] was 0.57. The composite z-score [7] was -0.0567, the composite z-score [8] was 0.995 and the composite z-score [9] was 0.407. For the same molecule, the composite z-score [10] was 1.29, the z-score [11] was 0.685 (inactive) and the composite z-score [12] was -0.216. The z-score [13] was 0.73 (inactive), the z-score [14] was 0.368 (inactive) and the z-score [15] was 0.136 (inactive). The z-score [16] was 0.377 (inactive), the z-score [17] was -0.257 and the z-score [18] was -0.763 (inactive). The z-score [19] was -0.191 (inactive) and the z-score [20] was -0.302.

For O=C(O)[C@@H]1C[C@@H]2C(=O)N3CCC[C@H]3C(=O)N2[C@@H]1c1cccc(OCCO)c1, the composite z-score [1] was 1.25, the z-score [2] was -0.0592 (inactive) and the z-score [3] was 1.36 (inactive). The z-score [4] was 0.143 (inactive), the z-score [5] was -0.382 (inactive) and the composite z-score [6] was 3.76. For the same molecule, the composite z-score [7] was 1.95, the composite z-score [8] was 2.99 and the composite z-score [9] was 2.12. For the same molecule, the composite z-score [10] was 2.02, the z-score [11] was 0.807 (inactive) and the composite z-score [12] was 2.57. The z-score [13] was 2.94 (inactive), the z-score [14] was 0.591 (inactive) and the z-score [15] was -1.77 (inactive). The z-score [16] was 0.35 (inactive), the z-score [17] was 0.132 and the z-score [18] was 1.29 (inactive). For the same molecule, the z-score [19] was 0.355 (inactive) and the z-score [20] was 1.59.

For CN1C(=O)C2C(C1=O)C1C=C(CCCO)C2C(c2cccs2)N1Cc1cc2c(cc1Br)OCO2 (stereo not given), the composite z-score [1] was 0.418, the z-score [2] was -1.8 (inactive) and the z-score [3] was 0.482 (inactive). For the same molecule, the z-score [4] was -0.374 (inactive), the z-score [5] was -0.101 (inactive) and the composite z-score [6] was 2.27. The composite z-score [7] was 0.233, the composite z-score [8] was 1.5 and the composite z-score [9] was 1.95. For the same molecule, the composite z-score [10] was 0.162, the z-score [11] was -0.139 (inactive) and the composite z-score [12] was -0.0587. For the same molecule, the z-score [13] was 25.1 (active), the z-score [14] was 15.9 (active) and the z-score [15] was 0.0521 (inactive). The z-score [16] was 1.58 (inactive), the z-score [17] was 0.791 and the z-score [18] was 0.196 (inactive). The z-score [19] was 0.0713 (inactive) and the z-score [20] was 0.741.
